# Data from PubChem BioAssay (EPA / NIEHS).
# Inconclusive results are not listed. Calls of active or inactive are those of the source. How the source made its calls, unless noted: active means hit-call score of the fitted dose curve at least 0.9, where 1 is the maximum; inconclusive means response in the unintended direction; inactive means score below 0.9.
# Read-out: not listed separately
# Assay: BSK_3C_TissueFactor: BioMAP Diversity Plus: 3C Assay for Tissue Factor Biomarker Activity (AID 2282997; active means hit-call score of the fitted dose curve at least 0.9, where 1 is the maximum; inactive means score below 0.9)
# Conditions: BioMAP 3C HUVEC, tissue factor biomarker readout; actives raise or lower the signal
# How it was run: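 Primary human umbilical vein endothelial cells in the 3C system were exposed to test chemical for 24 h, then Tissue Factor measured by ELISA. Activity was fitted bidirectionally against DMSO as negative control and baseline.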
Structure (SMILES),outcome,AC50
CCCCCCC(O)CCCCCCCCCCC(=O)OC (stereo unspecified),inactive,–
CCC(C)=NO,inactive,–
Cc1cc(-n2nc3ccc(Cl)cc3n2)c(O)c(C(C)(C)C)c1,inactive,–
Oc1cccc2ccccc12,–,12.1 µM (active)
CN(C)c1ccc(C(c2ccccc2)c2ccc(N(C)C)cc2)cc1,–,2 µM (active)
CC[N+](CC)(CC(=O)Nc1c(C)cccc1C)Cc1ccccc1 (tested in a mixture with another compound),inactive,–

# Read-out: not listed separately
# Assay: BSK_3C_uPAR: BioMAP Diversity Plus: 3C Assay for Urokinase-type plasminogen activator receptor (uPAR) Biomarker Activity (AID 2282998; active means hit-call score of the fitted dose curve at least 0.9, where 1 is the maximum; inactive means score below 0.9)
# Conditions: BioMAP 3C HUVEC, uPAR biomarker ELISA; actives raise or lower the signal
# How it was run: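 Endothelial primary cells of human umbilical vein origin received test chemical; 24 h later uPAR was assayed by ELISA. Fitting was bidirectional, DMSO as negative control.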
row,Structure (SMILES),outcome
1,CCCCCCC(O)CCCCCCCCCCC(=O)OC (stereo unspecified),inactive
2,CCC(C)=NO,inactive
3,Cc1cc(-n2nc3ccc(Cl)cc3n2)c(O)c(C(C)(C)C)c1,inactive
4,Oc1cccc2ccccc12,inactive
5,CN(C)c1ccc(C(c2ccccc2)c2ccc(N(C)C)cc2)cc1,inactive
6,CC[N+](CC)(CC(=O)Nc1c(C)cccc1C)Cc1ccccc1 (tested in a mixture with another compound),inactive

# Read-out: not listed separately
# Assay: BSK_4H_Eotaxin3: BioMAP Diversity Plus: 4H Assay for Eotaxin 3 Biomarker Activity (AID 2283000; active means hit-call score of the fitted dose curve at least 0.9, where 1 is the maximum; inactive means score below 0.9;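 on outcome: CCL26 protein level quantified by ELISA in parallel with SRB cytotoxicity check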)
# Conditions: primary human endothelial cells (HUVEC); actives raise or lower the signal
# How it was run: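 HUVEC, 24 h post-dose, ELISA for Eotaxin-3/CCL26. Gain or loss of signal fitted bidirectionally vs DMSO baseline.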
Structure (SMILES),outcome,AC50
CCCCCCC(O)CCCCCCCCCCC(=O)OC (stereo unspecified),inactive,–
CCC(C)=NO,inactive,–
Cc1cc(-n2nc3ccc(Cl)cc3n2)c(O)c(C(C)(C)C)c1,inactive,–
Oc1cccc2ccccc12,–,13.7 µM (active)
CN(C)c1ccc(C(c2ccccc2)c2ccc(N(C)C)cc2)cc1,–,8.42 µM (active)
CC[N+](CC)(CC(=O)Nc1c(C)cccc1C)Cc1ccccc1 (tested in a mixture with another compound),inactive,–

# Target: human Peroxisome Proliferator-activated Receptor alpha (PPARa), PPARA (gene 5465) (UniProt Q07869)
# Assay: ATG_PPARa_TRANS: Attagene TRANS-FACTORIAL HepG2 Assay for human Peroxisome Proliferator-activated Receptor alpha (PPARa) (AID 2283001);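 on AC50: potency for gain of reporter signal over DMSO so agonist or activator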
# Conditions: not given
# How it was run: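 HepG2 cells transiently transfected with multiplexed GAL4-UAS reporter units and chimeric NR-Gal4 constructs were dosed for 24 h. Reporter mRNA was measured by RT-PCR with fluorescent labelling and capillary electrophoresis; gain of signal fitted against DMSO.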
# human Peroxisome Proliferator-activated Receptor alpha (PPARa), PPARA (gene 5465), sequence (Q07869 whole entry, looked up): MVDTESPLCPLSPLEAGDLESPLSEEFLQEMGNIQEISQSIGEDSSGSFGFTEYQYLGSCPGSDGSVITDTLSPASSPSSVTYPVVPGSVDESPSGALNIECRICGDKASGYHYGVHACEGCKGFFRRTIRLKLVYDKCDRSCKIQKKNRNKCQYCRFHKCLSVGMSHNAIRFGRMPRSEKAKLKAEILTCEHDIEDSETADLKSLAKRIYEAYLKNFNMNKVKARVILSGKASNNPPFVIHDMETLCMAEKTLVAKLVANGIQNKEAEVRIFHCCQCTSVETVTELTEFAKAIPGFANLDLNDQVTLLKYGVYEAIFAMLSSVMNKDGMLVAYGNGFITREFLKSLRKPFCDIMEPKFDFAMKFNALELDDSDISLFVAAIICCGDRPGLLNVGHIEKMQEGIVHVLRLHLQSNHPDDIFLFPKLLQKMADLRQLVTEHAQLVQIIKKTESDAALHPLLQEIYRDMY
Structure (SMILES),outcome,AC50
CCCC(=O)OC/C=C(\C)CCC=C(C)C,inactive,–
CCCCCCC(O)CCCCCCCCCCC(=O)OC (stereo unspecified),–,7.36 µM (active)
O=C(O)/C=C/C(=O)O,inactive,–
O=S(=O)(O)c1cccc2ccccc12,inactive,–
CC/C=C\CC/C=C/C(OCC)OCC,inactive,–
CN1CCCC1,inactive,–
CCO[Si](CCCN)(OCC)OCC,inactive,–
CCCCCCC1CCC(=O)O1 (stereo unspecified),inactive,–
O=[N+]([O-])c1ccccc1C(F)(F)F,inactive,–
CCc1cc(C(N)=S)ccn1,inactive,–
CCC(C)=NO,inactive,–
CCCCCC1CCCC(=O)O1 (stereo unspecified),inactive,–
Cc1cc2nc3c(=O)[nH]c(=O)nc-3n(C[C@H](O)[C@H](O)[C@H](O)CO)c2cc1C,inactive,–
O=C(OCc1ccccc1)c1ccccc1,inactive,–
CCCCCCC1CCCC(=O)O1 (stereo unspecified),–,27.3 µM (active)
c1ccc(CNc2ncnc3nc[nH]c23)cc1,inactive,–
Oc1cccc2ccccc12,inactive,–
C=CN1CCCCCC1=O,inactive,–
Oc1ccc(Oc2ccccc2)cc1,inactive,–
CC(=O)CCc1ccccc1,inactive,–
CNC[C@H](O)[C@@H](O)[C@H](O)[C@H](O)CO,inactive,–
c1ccc2c(c1)Oc1ccccc1S2,inactive,–
CCCCCC[C@@H](O)C/C=C\CCCCCCCC(=O)O,–,8.72 µM (active)
